# TROY NFkB inh – inhibitors of TROY-driven NF-kB signaling, primary screen, Q293 LMP1-TROYcd cells, NF-kB luciferase, uHTS | 360,000 tested, 0.98% active | Q293 LMP1-TROYcd NF-kB luciferase reporter, 4 h | inhibition, % at 10 µM;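 active means compounds whose plate-normalised and pattern-corrected inhibition of the luciferase reporter signal at the single screening dose is 50% or more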
# HIF-2a block – HIF-2a reporter inhibitors, primary screen, luminescence, 786-0 RCC cells; 786-0 RCC cells HIF-2a reporter, luciferase luminescence, overnight; inhibition, % at 18.8 µM; 360,000 tested, 0.72% active; AID 624352, 2012;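 active means inhibition of the luminescence signal of 40% or more relative to plate controls, in a single-dose primary screen at 18.75 µM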
# TWEAK-Fn14 inh – inhibitors of TWEAK-Fn14 signaling, primary screen, luciferase reporter cells, uHTS; TWEAK-stimulated Fn14 reporter cells, luciferase luminescence, 8 h; inhibition, % at 10 µM; 360,000 tested, 2% active; in the data active means inhibition above about 50%
# CF NFkB block – inhibitors of PAF-induced NF-kB signaling, primary screen, cell-based, GFP fluorescence, uHTS; inhibition, % at 5 µM; 360,000 tested, 0.86% active; KKLEB NF-kB-GFP reporter, GFP fluorescence overnight; AID 588850, 2011;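 active means at least 50% inhibition at 5 µM, scaled per plate between neutral and stimulator controls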;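 further: PAF is a Pseudomonas aeruginosa culture filtrate used as stimulus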
# KKLEB cytotox – cytotoxicity in KKLEB CF airway cells, primary screen, cytotoxicity control for CF NF-kB inhibitor project, cell-based, uHTS, fluorescence assay plates; KKLEB CF airway cells viability, ATPlite luminescence, overnight; stronger effect = lower value; cells stimulated with P. aeruginosa culture filtrate; activity change (cytotoxicity), % at 5 µM; 360,000 tested, 0.36% active; AID 602141, 2011;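 active means corrected activity change at or below -50% at 5 µM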
# Peg3 promoter – Peg3 promoter-driven luciferase inhibitors, primary screen, cell-based, HeLa, luciferase luminescence; HeLa PEG-Prom luciferase reporter, overnight; inhibition, % at 20 µM; 360,000 tested, 1.7% active; AID 588405, 2011;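 active means inhibition of at least 50% at 20 µM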
# A number is an active result; . = inactive; / = not tested or not shown. A selection: hits, their analogues and other compounds. The true share with any hit is near 3.9%.
SMILES,TROY NFkB inh,HIF-2a block,TWEAK-Fn14 inh,CF NFkB block,KKLEB cytotox,Peg3 promoter
Cc1nc2ccccc2c2nc3ccccc3n12,.,.,.,.,.,.
O=C(CSc1nc2ccccc2o1)N/N=C/c1ccccc1,.,.,.,.,.,.
COc1ccc(/C=C2\COc3ccccc3C2=O)cc1OC,.,.,54,.,.,95
CCOC(=O)c1cccc(C(=O)Nc2nc3ccc(OC)cc3s2)n1,.,.,.,.,-55,.
CCOc1ccc(/C=N/n2cnnc2)cc1,.,.,.,.,.,.
Cc1ccn2cc(-c3ccc(O)c(O)c3)nc2c1,.,.,80,.,.,.
CCOC(=O)c1ccccc1NC(=O)COC(=O)c1ccc(OCC(=O)N2CCOCC2)c(OCC)c1,.,.,.,.,.,.
COc1ccc(C2c3c(-c4ccccc4O)n[nH]c3C(=O)N2CCc2ccc(OC)c(OC)c2)cc1 (configuration not stated),.,.,.,.,.,.
Cc1ccc(C(C)C)c(OCCNC(=O)c2cncc(Br)c2)c1,.,.,.,.,.,.
Cc1c(C)c2ccc(OCC(=O)Nc3nccs3)cc2oc1=O,.,.,90,.,.,.
Cc1sc2ncnc(N3CCC(C(=O)NNC(=O)COc4cccc(C(F)(F)F)c4)CC3)c2c1C,.,.,56,.,.,.
COc1ccc(C[C@@H]2CN3C(=NC[C@@H]3Cc3ccc(O)cc3)N2C[C@H](C)NC(=O)CCC2CCCCC2)cc1,.,.,.,.,.,68
CN=c1scc(C)n1/N=C/c1ccc(O)cc1,58.5,.,.,.,.,.
O=C(COC(=O)CCC(=O)c1ccc(F)cc1)Nc1cccc(S(=O)(=O)N2CCOCC2)c1,.,.,.,.,.,.
Cc1cc(C)cc(CC(=O)N2CCC2(C)C(=O)NS(=O)(=O)c2cccc(OC(F)F)c2)c1 (configuration not stated),.,.,.,.,.,.
COc1ccc(NC(=O)CN(C)CC(=O)Nc2cccc3ccccc23)c(OC)c1,.,.,.,.,.,.
CC1=CC(=O)C(C(C)C)=C/C1=N/OS(=O)(=O)c1ccccc1,.,.,89,.,.,106
CC(=O)Nc1cc(C(=O)CSc2nnc(C3CC3)n2C2CC2)ccc1O,.,.,.,.,.,.
COc1ccc([N+](=O)[O-])cc1NC(=O)c1ccc(CN(c2ccc(C)c(C)c2)S(C)(=O)=O)cc1,.,.,.,.,.,.
O=C(COC(=O)C12CC3CC(CC(O)(C3)C1)C2)Nc1ccccc1OC(F)F,.,.,.,.,.,.
CCc1cc2c(-c3ccccc3)cc(=O)oc2cc1OCC(C)=O,.,.,.,.,.,.
Cn1cc(C(=O)c2ccc(Cl)cc2)cc1-c1nc2ccccc2n1C,57,.,52,.,.,.
CN1CCN(CC#CCC(O)(c2ccccc2)c2ccccc2)CC1,.,.,.,.,.,.
O=C(Nc1cccn(Cc2c(Cl)cccc2Cl)c1=O)c1ccc(Cl)cc1Cl,.,.,64,.,.,.
OCC1(Cc2ccc(F)cc2F)CCCN(Cc2ccc(Cl)cc2)C1 (configuration not stated),.,.,.,.,.,.
SMILES,TROY NFkB inh,HIF-2a block,TWEAK-Fn14 inh,CF NFkB block,KKLEB cytotox,Peg3 promoter
CCN(CC)CC(C)CNC(=O)CC(C(=O)N1CCc2ccccc21)n1ccnc1 (configuration not stated),.,.,56,.,.,.
Nc1ccc(-c2nc3cc(N)ccc3o2)cc1,.,.,.,.,.,.
O=C(Nc1ccc(-c2nc3cccnc3s2)cc1)c1ccco1,.,.,57.8,.,.,.
COc1ccc2cc(C)c3nnc(SCC(=O)Nc4nc(-c5ccc(F)cc5)cs4)n3c2c1,.,.,.,.,.,66
COC(=O)c1cc(=O)n(Cc2ccc(F)cc2)c(=NCc2ccc(F)cc2)s1,.,.,.,.,.,.
Nc1nc(Br)c2ccccc2c1-c1ccccc1,.,.,.,.,.,.
CC(=O)Oc1cc2cccc(OC(C)=O)c(=O)c2c(OC(C)=O)c1OC(C)=O,.,.,84,.,.,.
Cc1cc(NC(=O)CSc2nc3sc(C)c(C)c3c(=O)n2C2CCCC2)no1,.,.,.,.,-59,.
COc1ccc(C(NCC(=O)NC(C)c2ccc(Cl)cc2)c2ccccc2)cc1 (configuration not stated),.,.,.,.,.,.
Cc1ccc(-n2nc3ccc(NC(=S)NC(=O)/C=C/c4ccco4)cc3n2)cc1,.,.,.,.,.,.
O=c1c2cnn(-c3ccccc3)c2nc(-c2ccco2)n1-c1ccccc1,.,.,55,.,.,.
CCCCN1CC[C@H]2C=CC[C@@H](C(=O)N3CCOCC3)[C@H]2C1=O,.,.,.,.,.,.
Cn1c2ccccc2c(=O)c2ccc(C#CC3(O)CCCCC3)cc21,91,.,97,.,.,70
Cc1ccc2nc(SCC(=O)c3c(C)[nH]c4ccccc34)[nH]c2c1,.,.,.,.,.,.
COc1cc(OC)cc(C(=O)NCC(=O)OCC(=O)Nc2cc(S(C)(=O)=O)ccc2Cl)c1,.,.,.,.,.,.
Cc1cc(Br)ccc1NC(=O)CN(C)C(=O)C1CCN(c2ncnc3sc(C)c(C)c23)CC1,.,.,59,.,.,.
CC(C(Sc1ccccc1N)c1ccccc1)[N+](=O)[O-] (configuration not stated),55,.,.,.,.,.
NC(CCc1ccccc1)c1csc(NC(=O)NCC2CCCCC2)n1 (configuration not stated),.,.,.,.,.,98.1
COc1ccc(-c2csc(NC(=O)c3ccc(OCC(=O)N4CCOCC4)c(OC)c3)n2)cc1OC,71,.,81,.,.,92
CC(OC(=O)c1cc(Br)ccc1O)C(=O)Nc1ccc(S(=O)(=O)N2CCCC2)cc1 (configuration not stated),60,.,60,.,.,.
CC(C)C(C)NC(=O)COc1ccc(Sc2ccc(OCC(=O)NC(C)C(C)C)cc2)cc1 (configuration not stated),.,.,66,.,.,.
Cc1ccc(NC(=O)C2Cc3ccccc3CN2C(=O)c2ccco2)cc1S(=O)(=O)N(C)C (configuration not stated),72,.,.,.,.,.
CCn1c(COc2cccc(C)c2)nnc1SCC(=O)N1CCCC1,.,.,.,.,.,.
COc1cccc(C(=O)O/N=C(\N)c2ccncc2)c1OC,.,.,.,.,.,.

# From PubChem
